The subject of assay [1] is Plasmodium falciparum Sir2 (PF13_0152, Sir2A). Nature of the assay: Plasmodium falciparum Sir2A binding compounds – biochemical, small-molecule microarray, 635 nm fluorescence, primary screen (AID 1098).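 Also: score merges spot fluorescence intensity with its signal-to-noise ratio.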 The conditions noted are these: fluorescence 635 nm, higher = more signal.
A short description of assay [2]: probe aDKK1 binding to arrayed compounds – biochemical, biotinylated probe, 635/667 nm fluorescence, primary screen (AID 1099).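 Also: score merges 667nm spot fluorescence with signal to noise across triplicate slides.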 The conditions noted are these: small-molecule microarray, higher = more signal.
Assay [3] is described as follows: probe aCHRDL2 binding to arrayed compounds – biochemical, biotinylated probe, 635/667 nm fluorescence, primary screen (AID 1100). The settings on record: small-molecule microarray, higher = more signal.
Assay [4] is described as follows: change in splice reporter luminescence, either direction, cell-based, HEK293, spliceosome inhibition project, primary screen (AID 1101).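 Also: HEK293 cells carrying a splicing-competent luciferase reporter gene; test concentration not given here.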 The settings on record: HEK293 splicing luciferase reporter, 24 h, higher = more signal, called active from +8 up or from −8 down. In general terms: Reporter assays use an easily measured gene product as a stand-in for the process of interest.

In assay [5] the target is Fibroblast growth factor 10 (Homo sapiens) (UniProt O15520). Briefly: compounds binding fibroblast growth factor 10 – biochemical, small-molecule microarray, 635 nm fluorescence, primary screen (AID 1102). The conditions noted are these: FGF10 binding, fluorescence 635 nm, higher = more signal.
Chain of Fibroblast growth factor 10 (Homo sapiens) (O15520 whole entry, looked up): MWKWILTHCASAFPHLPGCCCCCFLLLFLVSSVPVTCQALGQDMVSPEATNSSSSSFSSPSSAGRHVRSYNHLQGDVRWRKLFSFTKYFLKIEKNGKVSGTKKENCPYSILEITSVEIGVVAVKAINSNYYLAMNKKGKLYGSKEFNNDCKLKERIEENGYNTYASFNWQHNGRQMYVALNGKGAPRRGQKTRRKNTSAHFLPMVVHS
Assay [6] has as its system glycogen synthase kinase-3 (GSK3A per assay name; protocol says GSK3B). Briefly: compounds binding glycogen synthase kinase-3 – biochemical, small-molecule microarray, 635 nm fluorescence, GSK3A, primary screen (AID 1103). Also: the record names both GSK3A and GSK3B. The settings on record: fluorescence 635 nm, higher = more signal.
Assay [7] concerns the target Epidermal growth factor receptor (Homo sapiens) (UniProt P00533). Nature of the assay: compounds binding epidermal growth factor receptor – biochemical, small-molecule microarray, 635 nm fluorescence, primary screen (AID 1104).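 Also: score merges 667 nm emission intensity with spot signal to noise over triplicate slides.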 The settings on record: EGFR binding, higher = more signal.
The target of assay [8] is Follistatin-related protein 3 (Homo sapiens) (UniProt O95633). Nature of the assay: compounds binding follistatin-related protein 3 – biochemical, small-molecule microarray, 635 nm fluorescence, primary screen (AID 1105).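 Also: score merges emission near 667 nm and signal to noise per printed spot across three slides.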 The settings on record: FSTL3 binding, higher = more signal.
Chain of Follistatin-related protein 3 (Homo sapiens) (O95633 whole entry, looked up): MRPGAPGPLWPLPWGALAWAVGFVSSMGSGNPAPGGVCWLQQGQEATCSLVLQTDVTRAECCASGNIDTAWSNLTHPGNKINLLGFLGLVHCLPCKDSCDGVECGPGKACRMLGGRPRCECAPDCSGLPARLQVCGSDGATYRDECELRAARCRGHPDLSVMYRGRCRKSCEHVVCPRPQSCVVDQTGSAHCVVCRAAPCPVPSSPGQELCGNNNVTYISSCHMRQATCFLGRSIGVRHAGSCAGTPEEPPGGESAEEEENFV
The target in assay [9] is Dickkopf-related protein 1 (Homo sapiens) (UniProt O94907). Nature of the assay: small molecules binding DKK1 protein – biochemical, small-molecule microarray, 635 nm fluorescence scan, primary screen (AID 1106).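 Also: score merges emission near 667 nm with signal to noise over three replicate slides.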 The settings on record: higher = more signal.
Chain of Dickkopf-related protein 1 (Homo sapiens) (O94907 whole entry, looked up): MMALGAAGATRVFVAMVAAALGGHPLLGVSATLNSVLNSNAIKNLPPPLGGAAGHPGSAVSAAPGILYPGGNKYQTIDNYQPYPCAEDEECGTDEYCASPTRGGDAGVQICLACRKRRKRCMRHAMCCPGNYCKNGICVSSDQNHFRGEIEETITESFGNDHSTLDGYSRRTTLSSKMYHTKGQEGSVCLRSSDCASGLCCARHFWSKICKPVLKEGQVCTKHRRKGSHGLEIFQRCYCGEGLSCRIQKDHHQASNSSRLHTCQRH
The test system of assay [10] is Inhibin beta A chain (activin A). Briefly: small molecules binding activin A – biochemical, small-molecule microarray, 635 nm fluorescence scan, primary screen (AID 1107).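 Also: mouse activin A protein probed at 4.33 µg/mL on printed slides; score merges bound-protein fluorescence near 667 nm with spot signal-to-noise.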 The settings on record: INHBA, higher = more signal.
Assay [11] concerns Human papillomavirus type 1a protein E7 (residues 44-93). Briefly: small molecules binding HPV E7 44-93 – biochemical, small-molecule microarray, residues 44-93, 635 nm fluorescence, primary screen (AID 1108).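 Also: E7 fragment applied at 1 µg/mL in TBST for 1 h at 4 C; score combines spot fluorescence with its signal to noise ratio.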 The conditions noted are these: fluorescence 635 nm, higher = more signal.
Assay [12] in a line: hepatitis C replication reporter changes, two-sided – Huh7 cells, luciferase reporter, HCV replication inhibitor project, primary screen (AID 1109).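 Also: huh7 hepatoma cells harbouring a luciferase neomycin HCV replicon reporter; luciferase luminescence as measure of HCV replicon replication; test concentration not given here.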 The conditions noted are these: Huh7 HCV replicon luciferase reporter, 48 h; higher = more signal.
Assay [13] concerns the target Left-right determination factor 2 (Homo sapiens) (UniProt O00292). Briefly: small molecules binding LEFTY2 protein – biochemical, small-molecule microarray, 635 nm fluorescence scan, primary screen (AID 1110). The settings on record: higher = more signal.
Assay [14] has as its target Calmodulin-1 (Homo sapiens) (UniProt P0DP23). Briefly: small molecules binding calmodulin-1 with EGTA – biochemical, small-molecule microarray, Cy5-labelled CALM1, profiling panel (AID 1111).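 Also: labelled calmodulin applied in Tris saline Tween buffer holding calcium plus EGTA and DTT.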 The conditions noted are these: Cy5-CALM1 binding fluorescence, higher = more signal.
The target is the same in assay [15]. Nature of the assay: small molecules binding Ca-loaded calmodulin-1 – biochemical, small-molecule microarray, Cy5-labelled CALM1, plus calcium, artefact control for SMM control-protein annotation, profiling panel (AID 1112).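 Also: score merges spot fluorescence with signal to noise from triplicate slides.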 The settings on record: Cy5-CALM1 binding fluorescence, higher = more signal.
Assay [16] in a line: probe aWnt5a binding to arrayed compounds – biochemical, biotinylated probe, 635/667 nm fluorescence, primary screen (AID 1113).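 Also: score merges 667 nm fluorescence intensity with signal-to-noise per printed feature.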 The conditions noted are these: small-molecule microarray, higher = more signal.
A short description of assay [17]: probe aShh binding to arrayed compounds – biochemical, biotinylated probe, 635/667 nm fluorescence, primary screen (AID 1114).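 Also: probe is biotin-labelled aShh protein from a stem cell growth factor screen; measures binding of labelled protein to compounds printed on the slide; score merges feature fluorescence at 667 nm with signal-to-noise.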 The settings on record: small-molecule microarray, higher = more signal.
Assay [18] is described as follows: probe aNog binding to arrayed compounds – biochemical, biotinylated probe, 635/667 nm fluorescence, primary screen (AID 1115).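 Also: probe is biotinylated aNog protein used at 0.15 µg/mL for 1 h at 4 C; z-score combines 667 nm fluorescence of each spot with its signal to noise.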 The settings on record: small-molecule microarray, higher = more signal.
Assay [19] deals with Torsin-1A-interacting protein 1 (Homo sapiens) (UniProt Q5JTV8). Nature of the assay: compound microarray binding of lysate hLAP1 – cell lysate, small-molecule microarray, COS7 lysate, 635/667 nm fluorescence, primary screen (AID 1116). The conditions noted are these: 635 nm fluorescence, higher = more signal.
Chain of Torsin-1A-interacting protein 1 (Homo sapiens) (Q5JTV8 whole entry, looked up): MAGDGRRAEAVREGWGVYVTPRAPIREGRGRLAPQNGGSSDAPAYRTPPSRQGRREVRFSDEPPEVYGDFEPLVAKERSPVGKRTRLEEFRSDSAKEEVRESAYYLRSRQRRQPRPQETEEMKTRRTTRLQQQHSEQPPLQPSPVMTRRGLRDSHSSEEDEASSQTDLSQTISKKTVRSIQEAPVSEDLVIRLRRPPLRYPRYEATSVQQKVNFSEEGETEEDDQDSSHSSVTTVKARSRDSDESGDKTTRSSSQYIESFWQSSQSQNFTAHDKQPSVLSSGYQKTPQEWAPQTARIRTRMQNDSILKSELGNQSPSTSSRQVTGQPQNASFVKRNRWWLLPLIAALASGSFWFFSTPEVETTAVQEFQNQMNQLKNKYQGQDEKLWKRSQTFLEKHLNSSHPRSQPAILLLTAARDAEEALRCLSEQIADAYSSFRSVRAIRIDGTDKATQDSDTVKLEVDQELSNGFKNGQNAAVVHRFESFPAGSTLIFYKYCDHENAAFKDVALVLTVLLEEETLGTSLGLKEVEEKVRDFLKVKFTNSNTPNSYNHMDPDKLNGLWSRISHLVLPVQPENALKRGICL
The target of assay [20] is Alpha-bungarotoxin (Bungarus multicinctus) (UniProt P60615). Nature of the assay: compounds binding labelled alpha-BTX control protein – biochemical, small-molecule microarray, Alexa647 label, 635/667 nm fluorescence, artefact control for SMM control protein annotation, profiling panel (AID 1117). The conditions noted are these: alpha-BTX-A647 binding fluorescence, higher = more signal.
Chain of Alpha-bungarotoxin (Bungarus multicinctus) (P60615 whole entry, looked up): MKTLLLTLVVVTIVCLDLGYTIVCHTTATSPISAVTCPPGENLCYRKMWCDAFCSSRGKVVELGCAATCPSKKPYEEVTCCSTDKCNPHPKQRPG

Calls of active or inactive are those of the source.

Results on six compounds are retold here after PubChem BioAssay.

Chain of Left-right determination factor 2 (Homo sapiens) (O00292 whole entry, looked up): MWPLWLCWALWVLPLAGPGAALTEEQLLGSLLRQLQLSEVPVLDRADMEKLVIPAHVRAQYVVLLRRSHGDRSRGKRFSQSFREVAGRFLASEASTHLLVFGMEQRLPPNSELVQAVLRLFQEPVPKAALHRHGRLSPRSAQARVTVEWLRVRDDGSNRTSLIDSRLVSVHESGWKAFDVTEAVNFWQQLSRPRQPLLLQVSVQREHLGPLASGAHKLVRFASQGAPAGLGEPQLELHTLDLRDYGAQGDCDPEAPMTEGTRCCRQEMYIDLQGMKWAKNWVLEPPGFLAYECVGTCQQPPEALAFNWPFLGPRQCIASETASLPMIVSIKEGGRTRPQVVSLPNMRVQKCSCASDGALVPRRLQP
Chain of Epidermal growth factor receptor (Homo sapiens) (P00533 whole entry, looked up): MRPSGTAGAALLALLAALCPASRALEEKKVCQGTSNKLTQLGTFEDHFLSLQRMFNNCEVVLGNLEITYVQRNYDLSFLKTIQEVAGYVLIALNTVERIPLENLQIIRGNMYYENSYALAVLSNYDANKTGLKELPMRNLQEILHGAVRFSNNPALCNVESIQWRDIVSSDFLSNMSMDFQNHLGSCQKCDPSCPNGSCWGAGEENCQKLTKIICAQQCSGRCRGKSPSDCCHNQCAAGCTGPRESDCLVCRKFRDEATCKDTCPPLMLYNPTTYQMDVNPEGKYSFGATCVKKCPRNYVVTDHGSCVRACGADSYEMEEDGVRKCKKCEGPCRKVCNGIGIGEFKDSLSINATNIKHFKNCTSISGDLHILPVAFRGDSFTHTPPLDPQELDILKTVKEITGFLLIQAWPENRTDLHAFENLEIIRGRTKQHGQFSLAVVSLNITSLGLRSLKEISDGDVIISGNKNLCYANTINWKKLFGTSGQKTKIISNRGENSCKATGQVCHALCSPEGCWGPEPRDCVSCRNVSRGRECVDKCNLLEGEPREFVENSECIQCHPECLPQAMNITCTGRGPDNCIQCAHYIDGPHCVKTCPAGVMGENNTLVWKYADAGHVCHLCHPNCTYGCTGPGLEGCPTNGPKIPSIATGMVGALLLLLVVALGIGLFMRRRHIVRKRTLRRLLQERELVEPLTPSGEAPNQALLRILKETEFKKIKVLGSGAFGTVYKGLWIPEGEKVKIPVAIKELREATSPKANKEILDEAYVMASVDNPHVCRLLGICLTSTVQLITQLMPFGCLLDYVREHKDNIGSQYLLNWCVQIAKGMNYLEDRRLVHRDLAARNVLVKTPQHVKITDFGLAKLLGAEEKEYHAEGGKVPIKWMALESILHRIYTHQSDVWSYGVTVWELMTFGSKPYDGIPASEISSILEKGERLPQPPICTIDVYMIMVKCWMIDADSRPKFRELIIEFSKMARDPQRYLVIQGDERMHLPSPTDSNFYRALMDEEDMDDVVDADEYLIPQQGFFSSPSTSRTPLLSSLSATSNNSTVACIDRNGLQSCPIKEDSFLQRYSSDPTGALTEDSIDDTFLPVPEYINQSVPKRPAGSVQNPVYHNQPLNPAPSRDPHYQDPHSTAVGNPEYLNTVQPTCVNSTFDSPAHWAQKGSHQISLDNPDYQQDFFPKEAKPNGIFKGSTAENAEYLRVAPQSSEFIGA

`C[C@@H](c1ccccc1)N1C(=O)[C@H]2[C@H]3[C@H](O)[C@H](O)CC(=NOC[C@@H](O)COCc4ccco4)[C@@H]3CC[C@H]2C1=O`: the composite z-score in assay [1] was 0.693; in [2], -0.349; in assay [3] it was -0.402; in [5] it was -0.953; in assay [6], -0.468; in assay [7] it was -0.0809. The composite z-score is -1.31 in assay [8]; -1.03 in assay [9]; -0.365 in assay [10]; -0.856 in assay [11]; -0.433 in [13]; -0.495 in assay [14]. Besides, the composite z-score in assay [15] was -0.307; in [16], -0.124; in assay [17], -0.0863; in assay [18], -0.413; in assay [19], -0.375; in assay [20], 0.556. For the same compound, the results for the z-score in assay [4] and in [12] were -0.115 (inactive) and 0.816, respectively.

For the compound `CCOC(=O)C[C@H]1[C@H](OC(=O)c2cc3ccccc3oc2=O)[C@@H](NC(=O)c2ccc3ccccc3n2)c2cc(OCCCO)ccc2N1C(=O)c1ccccc1`, the composite z-score was 0.564 in [1]; 0.414 in [2]; -0.0652 in [3]; 1.4 in assay [5]; 0.439 in assay [6]; 0.344 in [7]. Besides, the composite z-score in [8] was 0.948; in [9] it was 1.04; in assay [10], 0.513; in assay [11], 0.15; in [13], 0.473; in assay [14] it was 0.218. Also, the composite z-score in assay [15] was 0.179; in assay [16], 0.0374; in [17] it was -0.138; in [18], 0.108; in assay [19], 1.12; in assay [20] it was 0.593. The z-score in assay [4] is -0.38 (inactive); in assay [12], -1.4.

Regarding `C[C@@H]1C=CCC(=O)OC[C@H](C)C(=O)N2CCC[C@H]2C(=O)OC1`, the composite z-score is 1.12 in assay [1]; -0.457 in [2]; -0.769 in assay [3]; 0.825 in assay [5]; 1.21 in [6]; 1.26 in assay [7]. The composite z-score in [8] was 0.829; in assay [9], 2.21; in assay [10], -1.04; in assay [11] it was 0.685; in assay [13], 0.851; in assay [14], -0.725. The composite z-score in assay [15] was -1.26; in [16], -0.22; in assay [17], 0.0188; in [18], 0.0419; in assay [19] it was 0.96; in [20] it was -0.285. The results for the z-score in assay [4] and in assay [12] were -0.479 (inactive) and -1.06, respectively.

As for `CC1CC/C=C\[C@H]2OC34C=CCN(Cn5nnc6ccccc65)C(=O)[C@H]3N(CCO)C(=O)[C@@H]4C2C(=O)O1` (stereo not given in full), the composite z-score in [1] is 2; in assay [2] it was -0.559; in assay [3] it was 0.514; in [5] it was -1.16; in assay [6], 0.476; in assay [7], -1.01. Also, the composite z-score in assay [8] was 0.0695; in assay [9], -0.52; in [10], 1.19; in assay [11] it was -0.487; in [13] it was -0.28; in assay [14] it was -0.614. Besides, the composite z-score in [15] is 0.383; in assay [16], -0.147; in assay [17], -0.291; in [18] it was -0.256; in [19] it was 2; in [20], -0.118. Besides, the z-score in assay [4] was -1.58 (inactive); in [12], -0.505.

As to `CCOC(=O)[C@H](CC(C)C)NC(=O)CCC1CC(OC(=O)NCc2cccc3ccccc23)CC2(CCCC(COC(=O)NCCN3CCOCC3)O2)O1` (stereo not given in full), the composite z-score in assay [1] is 0.608; in assay [2], -0.265; in [3], -0.668; in assay [5], 0.763; in [6], 1.28; in assay [7], 0.416. In addition, the composite z-score came to 0.707 in [8]; 0.652 in assay [9]; 0.209 in assay [10]; 1.26 in [11]; 0.444 in assay [13]; 0.144 in assay [14]. The composite z-score in assay [15] is -0.854; in [16], -0.176; in assay [17] it was -0.0605; in assay [18], -0.261; in assay [19] it was 0.217; in assay [20], 0.548. Also, the z-score was -0.746 (inactive) in assay [4] and -0.814 in assay [12].

`COCCCNC(=O)[C@@]1(Sc2ccc(C)cc2)CC(=O)N(Cc2ccccc2)[C@@H]1c1ccc(CO)cc1I`: the composite z-score in [1] was 0.179; in [2] it was 0.996; in assay [3], 1.31; in assay [5], -0.144; in assay [6], -0.969; in assay [7] it was -1.28. For the same compound, the composite z-score in [8] is -0.238; in assay [9], -1.4; in [10], 1.12; in assay [11] it was 0.362; in [13], -1.54; in [14], -1.11. Also, the composite z-score in assay [15] is 0.214; in assay [16], -0.0928; in assay [17], -0.0362; in assay [18], -0.176; in assay [19] it was 1.5; in [20], 1.23. The z-score was -0.606 (inactive) in assay [4] and -2.02 in [12].
